This passage reports inhibition results from PubChem BioAssay AID652154 (Broad Institute, 2013).

Hit rate of the full screen: of about 360,000 compounds, about 4,200 (1.2%) were called active. The sample holds actives, similar compounds and a random draw of the others, so the mix is not that of the screen. Values without a mark were called inactive.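 How the source made its calls: active means mean replicate inhibition at least 60% with every replicate also reaching 60%; inconclusive means only one of the two criteria is met; inactive means mean below 60% and not all replicates reaching 60%.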

The assay in a line: PAX8 transcriptional activity inhibition in RMG-I – RMG-I cells, luciferase, single concentration, primary screen (AID 652154).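 Further: luciferase light reporting Pax8 driven TPO promoter activity; plate controls were median of neutral control wells for no effect and mitoxantrone controls for full effect.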 The note with it: RMG-I TPO-luciferase reporter, SteadyGlo, 24 h; at 12.6 µM; active compounds read high. (In general: Reporter assays use an easily measured gene product as a stand-in for the process of interest.)
As usually defined, the inhibition is the change of the read-out against control, counted positive when it falls. In the case of `C[C@H]1CN([C@@H](C)CO)C(=O)Cc2cc(NC(=O)Nc3ccc4c(c3)OCO4)ccc2O[C@H]1CN(C)Cc1ccc(C(=O)Nc2ccccc2N)cc1`, the inhibition was 37.5%.
To `CCC(=O)N(C)C[C@@H]1Oc2cc(-c3ccccc3OC)ccc2S(=O)(=O)N([C@H](C)CO)C[C@H]1C` belongs -9.48%.
To `O=C(Nc1ccccc1F)N1CC(=O)N2[C@H](C1)[C@@H](c1ccc(C#CC3CC3)cc1)[C@@H]2CO` belongs -14.6%; to `Cc1ccc(NC(=O)c2nc[nH]c2C(=O)N[C@@H](CCCCNC(=O)OC(C)(C)C)C(=O)OC(C)(C)C)cc1`, 64% (active).
To `CCCNC(=O)N1C[C@@H](C)[C@@H](OC)CN(C)C(=O)c2ccc(NC(=O)CCC)cc2OC[C@H]1C` belongs 1.97%; to `CC(C)C#Cc1ccc2c(c1)O[C@@H](CN(C)C(=O)Nc1ccccc1)[C@H](C)CN([C@H](C)CO)S2(=O)=O`, 15.8%; to `C[C@@H]1CCCCO[C@H](CN(C)CC2CCCCC2)[C@H](C)CN([C@H](C)CO)C(=O)c2cc(NS(=O)(=O)c3ccc(F)cc3)ccc2O1`, 53.6%.
Consider `Cc1ccnc(NC(=O)C2CCN(S(=O)(=O)c3c(C)c(C)cc(C)c3C)CC2)c1`, for which the inhibition was 74.9% (active).
As to `O=C(C1CCCCC1)N1CC2(C1)[C@H](c1ccccc1)[C@@H](CO)N2CCC(F)(F)F`, the inhibition is -17.1%.
For `COc1cccc(/C=N/Nc2ncc(C(F)(F)F)cc2Cl)c1O` the value was 63.6% (active); for `C[C@@H]1CN([C@@H](C)CO)S(=O)(=O)c2ccc(/C=C/c3ccccc3)cc2O[C@H]1CN(C)Cc1ccccc1`, 11.4%; for `C[C@@H]1CN([C@H](C)CO)S(=O)(=O)c2ccc(C3=CCCC3)cc2O[C@H]1CN(C)C(=O)Nc1ccc2c(c1)OCO2`, 8.58%.
`CC(=O)c1ccc(S(=O)(=O)NCc2nnnn2-c2ccccc2)cc1`: the inhibition is 3.71%.
Consider `CCCC#Cc1ccc2c(c1)O[C@@H](CN(C)S(=O)(=O)c1cccc(OC)c1)[C@H](C)CN([C@@H](C)CO)S2(=O)=O`, for which the inhibition is 60.4% (active).
For `C[C@H]1CN([C@@H](C)CO)C(=O)Cc2cc(NS(=O)(=O)c3ccc(F)cc3)ccc2O[C@H]1CN(C)Cc1ccc(C(F)(F)F)cc1` the value was -55.2%.
To `O=C(N[C@H]1CC[C@H](CCNS(=O)(=O)c2ccc(F)cc2)O[C@H]1CO)C1CCC1` belongs 5.47%; to `C[C@H](CO)N1C[C@H](C)[C@@H](CN(C)S(=O)(=O)c2cccc(F)c2)OCc2ccccc2-c2c(n(C)c3ccccc23)C1=O`, 83.4% (active).
With `COc1ccc(S(=O)(=O)N(C)C[C@H]2OCCCC[C@@H](C)Oc3ccc(NS(=O)(=O)c4ccc(C)cc4)cc3C(=O)N([C@@H](C)CO)C[C@@H]2C)cc1`, the inhibition is 36.3%.
With `CC1Cc2ccccc2N1C(=O)CSc1nnc(C2CC2)n1C` (stereo unspecified), the inhibition was 78.3% (active).
Turning to `CN(c1cccc(NC(=O)c2ccc(CN3CCc4ccccc4C3)cc2)c1)S(C)(=O)=O`, the inhibition is 72.6% (active).
To `O=C(N[C@H]1CC[C@@H](CCn2cc(Cc3ccccc3)nn2)O[C@H]1CO)c1cnccn1` belongs -16.7%; to `C/C=C/c1ccc(C2[C@H]3CNC[C@@H]2N3C(=O)Nc2cc(F)ccc2F)cc1` (stereo partly specified), -0.3%; to `O=C(N/N=C\c1cccc(Br)c1)c1ccccc1-n1cccc1`, 24.9%.
As to `C[C@@H]1CN([C@@H](C)CO)S(=O)(=O)c2ccc(-c3cccc(C(=O)N(C)C)c3)cc2O[C@@H]1CN(C)C`, the inhibition is -0.377%.
For `O=S(=O)([N-]c1nc2ccccc2nc1-[n+]1ccc(Cc2ccccc2)cc1)c1ccc(Br)s1` the value was 70.9% (active); for `C[C@H](CO)N1C[C@H](C)[C@@H](CN(C)C(=O)Nc2ccnc(N3CCOCC3)c2)OCc2ccccc2-c2ccccc2C1=O`, -26.9%; for `COc1ccccc1/C=C1\SC(=O)N(CCC(=O)N(C)C2CCS(=O)(=O)C2)C1=O` (stereo unspecified), -11.6%.
For the compound `CC(C)Cc1nnc(NC(=O)CCNC(=O)c2ccccc2Cl)s1`, the inhibition was -15.6%.
For `O=C(C[C@H]1CC[C@@H]2[C@H](COC[C@H](O)CN2C(=O)c2ccc3c(c2)OCO3)O1)NC1CCC1` the value was -16.6%; for `COc1ccccc1S(=O)(=O)N[C@@H]1CC[C@H](CC(=O)N2CCOCC2)O[C@@H]1CO`, 3.09%; for `COc1ccc(S(=O)(=O)N(C)C[C@H]2Oc3c(NC(=O)C4CCOCC4)cccc3C(=O)N([C@@H](C)CO)C[C@@H]2C)cc1`, -8.86%.
To `C[C@@H]1CN([C@H](C)CO)C(=O)c2cc(C#Cc3cccnc3)cnc2O[C@@H]1CN(C)Cc1ccc(F)cc1` belongs -16.3%; to `O=C(C1CCC1)N1CCCCN2[C@H](CO)[C@H](c3ccc(-c4cccc(F)c4)cc3)[C@H]2C1`, 84.3% (active).
For `Cc1cc(C(=O)Nc2cccc3c2O[C@@H](CN(C)C(=O)Nc2ccc(F)cc2)[C@H](C)CN([C@@H](C)CO)C3=O)n(C)n1` the value was 7.05%; for `COCC(=O)Nc1ccc2c(c1)OC[C@H](C)N(C(=O)COC)C[C@@H](C)[C@H](OC)CN(C)C2=O`, -25.8%.
With `CO[C@@H]1CN(C)C(=O)c2ccc(NC(=O)Nc3c(C)noc3C)cc2OC[C@H](C)N(CC2CC2)C[C@H]1C`, the inhibition is 4.7%.
For `O=C(C[C@@H]1CC[C@@H]2[C@H](COC[C@@H](O)CN2Cc2ccc(F)cc2)O1)NCc1ccncn1` the value was -11.3%; for `C[C@H](CO)N1C[C@H](C)[C@@H](CN(C)Cc2ccccn2)Oc2ncc(C3=CCCC3)cc2C1=O`, -41%; for `Cc1ccc(C(=O)OC(C)CN2CCOCC2)cc1` (stereo unspecified), -27.6%.
To `CC=Cc1ccc2n(c1=O)C[C@@H]1[C@@H](CO)[C@H](C(=O)NCC(F)(F)F)N(CCc3ccccc3)[C@H]21` (mixture of isomers) belongs 5.7%.
For `C[C@H](CO)N1C[C@H](C)[C@@H](CN(C)C)Oc2ccc(N(C)C)cc2C1=O` the value was -23.1%; for `Cc1noc(/C=C/c2ccco2)c1S(=O)(=O)N1CCC(C(=O)Nc2ccc(Cl)cn2)CC1`, 74.4% (active).
`C[C@@H]1CCCCO[C@@H](CN(C)S(C)(=O)=O)[C@H](C)CN([C@@H](C)CO)C(=O)c2cc(NS(=O)(=O)c3ccc(F)cc3)ccc2O1`: the inhibition was 6.52%.
To `O=C1NC(c2cc3c(cc2Cl)OCO3)Oc2ccccc21` (stereo unspecified) belongs -6.52%; to `COc1ccc(Cl)cc1C(=O)NNC(=O)c1nc2nc(C)cc(C)n2n1`, -17.5%.
For the compound `O=S(=O)(NC1CCCCC1N1CCCCC1)c1ccc(Cl)cc1` (stereo unspecified), the inhibition was 7.52%.
For `CCCCCc1c(-c2cccc(Br)c2)ncn1CCc1ccccc1OC` the value was 9.05%.
For `CS/C(=C\C(=O)c1ccco1)Nc1ccccc1Cl` the value was 30.8%; for `C[C@@H]1CN([C@@H](C)CO)C(=O)c2cc(NC(=O)CCCN(C)C)ccc2O[C@H]1CN(C)Cc1ccccc1`, -7.53%.
To `COc1cccc2c1C(=O)c1c(O)c3c(c(O)c1C2=O)CC(O)(C(C)=NNC(=O)c1ccc(Cl)c(Cl)c1)CC3OC1CC(N)C(O)C(C)O1` (stereo unspecified) belongs 107% (active); to `Cc1ccc(S(=O)(=O)Nc2ccc3c(c2)C(=O)N([C@@H](C)CO)C[C@@H](C)[C@H](CN(C)Cc2ccc(C(F)(F)F)cc2)O3)cc1`, 10.1%; to `C[C@H]1CN([C@@H](C)CO)C(=O)Cc2cc(NC(=O)Nc3cccc4ccccc34)ccc2O[C@@H]1CN(C)C`, -5.56%.
Consider `C[C@H]1CN([C@@H](C)CO)C(=O)c2cc(NC(=O)Nc3ccccc3)ccc2O[C@H]1CN(C)C(=O)Nc1ccc(F)cc1`, for which the inhibition is -5.44%.
For `C[C@H](CO)N1C[C@H](C)[C@H](CN(C)Cc2ccc(C(F)(F)F)cc2)OCCCC[C@H](C)Oc2ccc(NS(=O)(=O)c3ccc(Cl)cc3)cc2C1=O` the value was 19.1%; for `CC1=C(C(=O)OC2CCCCC2)C(c2cccnc2)n2ncnc2N1` (stereo unspecified), 143% (active).
To `CCCNC(=O)c1c(Cl)cnn1-c1ccc(C)cc1` belongs -169%; to `C[C@@H]1CN([C@H](C)CO)C(=O)c2cc(Br)cnc2O[C@@H]1CN(C)C(=O)Nc1ccc(F)cc1`, 9.97%; to `COc1cc(OC)cc(C(=O)N[C@H](C(=O)Nc2nc3ccccc3[nH]2)C(C)C)c1`, 81.6% (active).
For the compound `CCC(=O)Nc1ccc2c(c1)OC[C@H](C)N(CC1CCOCC1)C[C@@H](C)[C@@H](OC)CN(C)C2=O`, the inhibition is 6.07%.
For `C[C@@H]1CCCCO[C@@H](CN(C)Cc2ccc(C(=O)O)cc2)[C@H](C)CN([C@@H](C)CO)C(=O)c2cc(NC(=O)Nc3ccc(C(F)(F)F)cc3)ccc2O1` the value was -16.9%; for `COc1ccc(S(=O)(=O)N(C)C[C@H]2OCCCC[C@H](C)Oc3ccc(NS(=O)(=O)c4ccc(F)cc4)cc3C(=O)N([C@@H](C)CO)C[C@@H]2C)cc1`, 75.4% (active).
For `C/C(CC1CC(C)(C)OC1=O)=N/Nc1nc(-c2ccccc2)cs1` (stereo unspecified) the value was 19.2%; for `COc1cc(OC)cc(C(=O)N[C@H](C(=O)OCC(=O)NC(C)c2ccccc2)C(C)C)c1` (stereo partly specified), -10.5%.
To `CCNC(=O)C[C@H]1CC[C@@H]2[C@H](COC[C@H](O)CN2S(=O)(=O)c2ccc(Oc3ccccc3)cc2)O1` belongs -12.7%; to `COc1ccc(C(=O)Nc2cccc(S(C)(=O)=O)c2)cc1`, -14.4%; to `COc1ccc(NC(=O)N(C)C[C@H]2Oc3ccc(NC(=O)Cc4cn(C)c5ccccc45)cc3CC(=O)N([C@@H](C)CO)C[C@H]2C)cc1`, 16.5%.
As to `Cc1ccccc1S(=O)(=O)N[C@@H]1CC[C@@H](CCNS(=O)(=O)c2cccc(F)c2)O[C@H]1CO`, the inhibition is 20.4%.
To `O=C(C[C@@H]1CC[C@@H]2[C@H](COC[C@@H](O)CN2Cc2cc(F)cc(F)c2)O1)NCc1cccc(F)c1` belongs 16%; to `O=C(C[C@H]1CC[C@@H]2[C@H](COC[C@@H](O)CN2Cc2cc(F)cc(F)c2)O1)NC1CCC1`, 4.75%; to `COc1ccc(S(=O)(=O)Nc2ccc3c(c2)C(=O)N([C@H](C)CO)C[C@@H](C)[C@H](CN(C)S(=O)(=O)c2ccc(Cl)cc2)OCCCC[C@@H](C)O3)cc1`, 55.8%.
For `Cc1onc(-c2ccccc2)c1C(=O)NNC(=S)NC(=O)c1ccc(F)cc1` the value was 69.8% (active).
Regarding `Cc1ccccc1S(=O)(=O)N1CC[C@H]2[C@H](CO)Nc3ccc(-c4cccc(F)c4)cc3[C@H]21`, the inhibition was -9.62%.
As to `COc1ccc(NC(=O)N(C)C[C@@H]2OCCCC[C@@H](C)Oc3ccc(NS(=O)(=O)c4ccc(Cl)cc4)cc3C(=O)N([C@H](C)CO)C[C@H]2C)cc1`, the inhibition was 63.7% (active).
Regarding `CNC[C@H]1Oc2ccc(NC(=O)Nc3ccc4c(c3)OCO4)cc2CC(=O)N([C@H](C)CO)C[C@H]1C`, the inhibition was 2.09%.
`C[C@@H]1CN([C@H](C)CO)C(=O)c2cc(NC(=O)Nc3ccccc3)ccc2O[C@@H](C)CCCCO[C@H]1CN(C)Cc1ccc(C(F)(F)F)cc1`: the inhibition is 77.3% (active).
To `C/C=C/c1ccc([C@H]2[C@@H](CO)N(C(=O)CN(C)C)C23CN(C(=O)C2CCCC2)C3)cc1` belongs -21.3%.
